Rows were chosen to be rich in hits. Some 12% of all compounds tested hit in one or more screens of this group.
G9a block: blocks human histone lysine methyltransferase G9a; Q96KQ7; G9a H3K9 monomethylation, AlphaScreen, 2 h; Potency, µM (titrated, usually from 102 µM), inactives show at the highest dose activity, negative = inhibition, hits mostly inhibitors; 350,000 tested, 8.8% active; AID 504332; further: on the % scale 0 is the no-effect control and ±100 the full control effect; nearly all actives have a fitted effect of over 75% in size
Target sequence (Q96KQ7 913-1193 limits assumed): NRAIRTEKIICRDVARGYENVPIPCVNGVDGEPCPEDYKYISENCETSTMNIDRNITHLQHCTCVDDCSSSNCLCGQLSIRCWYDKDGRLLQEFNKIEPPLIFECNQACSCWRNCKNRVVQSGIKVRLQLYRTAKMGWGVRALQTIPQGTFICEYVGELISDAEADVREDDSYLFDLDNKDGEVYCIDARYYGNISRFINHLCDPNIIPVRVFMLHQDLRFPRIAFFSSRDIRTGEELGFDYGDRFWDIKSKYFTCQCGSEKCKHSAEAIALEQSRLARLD
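Chemiluminescent proximity detection of H3K9 monomethylation, read after 10 min bead incubation in the dark. Reaction: 20 nM G9a, 500 nM biotin-H3K9 peptide, 20 uM SAM cofactor, 2 h, room temperature, following 15 min enzyme-compound preincubation.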
Sfp PPTase inh: inhibitors of Bacillus subtilis Sfp phosphopantetheinyl transferase; 310,000 tested, 3.5% active; Q9F4F7; AID 1490; Biochemical Sfp PPTase activity, qHTS; Potency, µM, for inactives: largest response in the series, negative = inhibition, actives largely listed as inhibitors;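 further: the enzyme is Sfp with the accession as filed and its product quenches rhodamine fluorescence; 0% = enzyme reaction without inhibitor and -100% = no enzyme wells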
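Fluorescence-quenching assay with 15 nM Sfp, 5 uM rhodamine-CoA and 12.5 uM BHQ-2-labelled ybbR peptide in pH 7.6 Hepes/MgCl2 buffer. Enzyme was pre-incubated with compound for 15 min at room temperature. Rate was taken from the 30-min fluorescence change (525/598 nm).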
BAZ2B inh: BAZ2B (human) inhibition; Q9UIF8; AlphaScreen BAZ2B-H3K14Ac peptide displacement; Potency, µM (titrated, usually from 114 µM), inactives show top-dose activity change, negative = inhibition, actives largely listed as inhibitors; 360,000 tested, 4.4% active; further: on the % scale 0 is the no-effect control and ±100 the full control effect; nearly all actives have a fitted effect of over 60% in size
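Multi-concentration screen (max 110 uM) measuring displacement of acetylated histone H3 peptide from BAZ2B by AlphaScreen, using 50 nM protein, 50 nM peptide and 10 ug/mL streptavidin donor plus Ni-chelate acceptor beads.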
HP1b chromo inh: HP1-beta chromodomain-methylated histone interaction inhibition. AlphaScreen HP1-beta / biotin-H3K9me3 peptide binding. Potency, µM (titrated, usually from 114 µM), for inactives: top-dose activity change, negative = inhibition, actives largely listed as inhibitors. 390,000 tested, 0.56% active. AID 540317; further: nearly all actives have a fitted effect of over 70% in size
Target sequence (P83916 whole entry, looked up): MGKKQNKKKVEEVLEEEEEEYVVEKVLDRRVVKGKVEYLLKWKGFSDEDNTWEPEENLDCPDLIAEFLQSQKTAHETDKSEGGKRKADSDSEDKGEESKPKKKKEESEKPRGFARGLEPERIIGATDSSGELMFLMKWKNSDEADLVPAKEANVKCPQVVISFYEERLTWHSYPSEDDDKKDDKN
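Compound inhibition of the preformed complex between 50 nM HP1-beta and 50 nM biotinylated H3K9me3 peptide was read by AlphaScreen. Buffer was PBS pH 7.4 with 0.01% Tween-20. Incubations ran 30 min at room temperature, with 10 ug/mL donor/acceptor beads.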
JMJD2A Tudor: JMJD2A Tudor domain (human) inhibition | 390,000 tested, 4.4% active | Potency, µM (doses to about 114 µM), without a hit: at the highest dose activity change, negative = inhibition, usual class: inhibitors | O75164 | AlphaScreen JMJD2A-Tudor / H3K4me3 peptide binding | AID 504339; further: on the % scale 0 is the no-effect control and ±100 the full control effect; nearly all actives have a fitted effect of over 50% in size
An asterisk follows results filed as active; ? = inconclusive; . = not tested or not shown; ! = repeats disagree; [ ] = remark or other dose. The call rests on the fitted dose curve; in most records, active means well fitted curve in the direction sought with a large enough effect; inconclusive means small, poorly fitted or top-dose-only effect, or another doubt; inactive means no such curve, though single readings can be large; an effect the other way counts as inactive or inconclusive. Potency means the concentration at half of the fitted maximal effect.

SMILES	G9a block	Sfp PPTase inh	BAZ2B inh	HP1b chromo inh	JMJD2A Tudor
CN1Cc2sc(NC(=S)NC(=O)c3ccccc3)c(C#N)c2CC1(C)C	10µM*	32µM*	45µM*	?	35µM*
CCOc1cc(C2c3c(oc4ccc(F)cc4c3=O)C(=O)N2Cc2ccco2)ccc1O (stereo unspecified)	-27%[59 µM]	.	-5%	26%	-10%
COc1ccc(CNc2ccc(S(N)(=O)=O)cc2)cc1	25%	8%	-3%	7%	-5%
COc1ccc(C)cc1N(C(=O)c1ccc(C#N)cc1)C1=NC(C)(C)CS1	28µM*	-5%	-20%	29%	0%
COc1cc(-c2noc(C)c2C#CC2(O)CCCCC2)cc(OC)c1OC	.	-5%	1%	51%	-3%
O=C(COc1ccc(F)cc1)Nc1ccccc1C(=O)OCc1cc(=O)n2ccsc2n1	-23%[59 µM]	.	?	56%	-25%
O=C(NCc1cccc(Cl)c1)C1CCCN(c2ncnc3onc(-c4ccc(F)cc4)c23)C1 (stereo unspecified)	-25%[59 µM]	.	12%[57.1 µM]	54%	-9%
COc1cc(/C=N/NC(=O)c2ccncc2)cc2c1OCO2	-1%	12%	-1%	24%	-9%
O=C(Nc1ccccc1-c1nc2ccccc2s1)c1cc(Cl)cc(Cl)c1	20%[59 µM]	.	6%	12%[57 µM]	4%
CCCCCCCCOc1ccccc1C(=O)Nc1ccc(C(=O)OCC[N+](C)(CC)CC)cc1	-6%[12.7 µM]	40µM*	.	.	.
COc1ccc(-n2c(C)cc(C3=NNC(=NC4CC4)SC3)c2C)cc1	42%	-108%	-11%	?	?
CCOc1ccc(NC(=S)N2CCC(C(N)=O)CC2)cc1	13%[59 µM]	5%	-1%	17%	-7%
CCN1CCCc2cc(CN(CCN3CCOCC3)C(=S)Nc3cccc(Cl)c3)ccc21	?	14%	7.1µM*	?	11µM*
Cc1ccc(C)c(OC(C)C(=O)Nc2ccc(S(=O)(=O)Nc3nccs3)cc2)c1 (stereo unspecified)	11µM*	9%	-28%	?	-33%
Cc1cc2nc(N3C(=O)CNC3=S)sc2cc1C	1%	2%	45µM*	29%	-20%
O=C(Nc1ccccc1N1CCOCC1)c1ccc([N+](=O)[O-])o1	59%	8%	-16%	5%	-15%
CCc1ccccc1NC(=O)Cn1c(=O)n(CCc2ccccc2)c(=O)c2sc3ccccc3c21	11%[59 µM]	.	-10%	8%	1%
CN1CCN(C(=O)C2CCC(CNS(=O)(=O)c3cccc4cccnc34)CC2)CC1 (stereo unspecified)	?	-2%	-5%	60%	-2%
Cc1ccn2c(Nc3ccc4c(c3)OCCO4)c(-c3ccc(Cl)s3)nc2c1	?	.	-31%	?	?
CC1CCN(c2nc(-c3ccco3)c3c(c2C#N)CC(C)(C)OC3)CC1	?	14µM*	10%	33%	1%
O=C1CSC2(CCN(CCCN3c4ccccc4Sc4ccc(Cl)cc43)CC2)N1	18µM*	-14%	.	.	.
Cc1ccc(NC2=NCC(=O)N2CCc2ccccc2)cc1C	-36%[12.7 µM]	3%	-4%	62%	-17%
COc1ccc(CNS(=O)(=O)NCc2ccc(OC)c(OC)c2)cc1OC	0%	10%	0%	16%	3%
Nc1nc(Nc2cc(F)cc(F)c2)nc(NC2CCCC2)n1	.	.	.	.	-18%
CCOc1ccc(CC(=O)NC2CC(=O)N(c3ccc4c(c3)OCCO4)C2)cc1 (stereo unspecified)	22%[59 µM]	.	0%	18%	-9%
O=C(c1cc(-c2ccco2)on1)N1CCCc2ccccc21	13µM*	-5%	?	-8%	56µM*
CCOC(=O)c1sc2ccccc2c1S(=O)(=O)NCc1ccc(F)cc1	-7%[59 µM]	.	9%	2%	-8%
CN(C)S(=O)(=O)c1ccc(C(=O)Nc2ccccc2SCCC#N)cc1	5µM*	14µM*	.	9%	-12%
CCOc1cc(/C=N/Nc2nnc(C)n2N)ccc1OC(C)=O	45µM*	?	-14%	45%	9%

Screening data (PubChem BioAssay)
